Measured values taken from PMC7862700, “An all-to-all approach to the identification of sequence-specific readers for epigenetic DNA modifications on cytosine”.

Experiments:
Test in all cases: DAPPL (digital affinity profiling via proximity ligation, sequencing); 10 mM Tris-HCl pH 7.5, 50 mM NaCl, 1 mM DTT, 4% glycerol, room temperature, 30 min; GST-TFs on glutathione beads, 16-mer random dsDNA library, 0.1% formaldehyde crosslink after washing; high values mean tight binding
Conditions in all cases: protein: recombinant; tags: N-terminal GST; dsDNA, one strand shown
GABPA = biological target: T1, GABPA (Homo sapiens, UniProt Q06546 1-454)
T1 sequence: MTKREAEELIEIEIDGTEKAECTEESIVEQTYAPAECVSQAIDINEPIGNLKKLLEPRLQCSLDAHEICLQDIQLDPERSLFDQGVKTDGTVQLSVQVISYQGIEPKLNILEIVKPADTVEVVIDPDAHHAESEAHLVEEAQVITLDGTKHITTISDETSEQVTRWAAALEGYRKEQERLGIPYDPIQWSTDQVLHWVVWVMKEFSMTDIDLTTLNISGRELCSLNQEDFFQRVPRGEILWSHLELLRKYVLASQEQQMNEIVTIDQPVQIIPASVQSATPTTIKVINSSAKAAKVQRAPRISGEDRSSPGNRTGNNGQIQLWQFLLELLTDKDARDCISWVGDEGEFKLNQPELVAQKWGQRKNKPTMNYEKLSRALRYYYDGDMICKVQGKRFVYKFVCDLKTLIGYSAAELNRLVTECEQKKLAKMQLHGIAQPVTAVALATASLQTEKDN
In short: (§1)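 After expression in yeast as GST fusions, human transcription factors were bound to glutathione beads, DNA-barcoded and mixed with a tag-only sample. The pools were incubated with 200 nmole of a 16-mer random double-stranded DNA library in Tris/NaCl/DTT/glycerol buffer (30 min, room temperature), washed and crosslinked with 0.1% formaldehyde. Proximity ligation with BsaI/T4 ligase ran for 1 h at 37 °C, before PCR amplification and sequencing on an Illumina NextSeq500. Binding signal is a hexamer's read frequency for a factor divided by its frequency for the tag-only sample.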

ERG = biological target: T2, ERG (Homo sapiens, UniProt P11308 1-479)
T2 sequence: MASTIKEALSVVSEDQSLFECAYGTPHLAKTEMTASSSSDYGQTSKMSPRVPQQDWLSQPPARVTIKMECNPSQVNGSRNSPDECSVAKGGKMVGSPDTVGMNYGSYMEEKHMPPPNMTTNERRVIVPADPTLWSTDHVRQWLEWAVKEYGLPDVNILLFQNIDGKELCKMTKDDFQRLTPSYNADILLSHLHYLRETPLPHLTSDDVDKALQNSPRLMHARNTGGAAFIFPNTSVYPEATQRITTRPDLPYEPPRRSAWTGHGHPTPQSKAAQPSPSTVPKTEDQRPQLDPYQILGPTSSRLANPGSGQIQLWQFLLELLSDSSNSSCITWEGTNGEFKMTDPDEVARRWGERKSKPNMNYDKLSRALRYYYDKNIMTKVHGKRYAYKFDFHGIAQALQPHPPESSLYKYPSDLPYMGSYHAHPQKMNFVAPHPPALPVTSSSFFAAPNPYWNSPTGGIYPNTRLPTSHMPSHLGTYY
In short: as §1

EHF = biological target: T3, EHF (Homo sapiens, UniProt Q9NZC4 1-300)
T3 sequence: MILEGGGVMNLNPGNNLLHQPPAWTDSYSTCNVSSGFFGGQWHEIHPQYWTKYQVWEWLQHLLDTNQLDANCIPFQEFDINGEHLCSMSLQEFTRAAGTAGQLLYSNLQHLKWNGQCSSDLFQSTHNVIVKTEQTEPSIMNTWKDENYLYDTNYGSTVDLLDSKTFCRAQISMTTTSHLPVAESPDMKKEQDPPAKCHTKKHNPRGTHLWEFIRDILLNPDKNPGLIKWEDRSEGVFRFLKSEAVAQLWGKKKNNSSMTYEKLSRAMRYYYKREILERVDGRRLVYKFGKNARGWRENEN
In short: as §1

SPIB = SPIB (Homo sapiens, UniProt Q01892 1-262)
In short: as §1

ETV5 = ETV5 (Homo sapiens, UniProt P41161 1-510)
In short: as §1

SPIC = biological target: T4, SPIC (Homo sapiens, UniProt Q8N5J4 1-248)
T4 sequence: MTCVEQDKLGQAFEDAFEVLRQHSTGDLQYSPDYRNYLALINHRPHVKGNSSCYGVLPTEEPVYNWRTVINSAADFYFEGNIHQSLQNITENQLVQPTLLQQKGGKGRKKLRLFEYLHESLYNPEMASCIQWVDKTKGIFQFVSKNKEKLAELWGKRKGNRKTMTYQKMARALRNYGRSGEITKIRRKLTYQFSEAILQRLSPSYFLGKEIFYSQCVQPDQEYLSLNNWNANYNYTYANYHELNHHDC
In short: as §1

ELF4 = ELF4 (Homo sapiens, UniProt Q99607 1-663)
In short: as §1

ETV3L = biological target: T5, ETV3L (Homo sapiens, UniProt Q6ZN32 1-361)
T5 sequence: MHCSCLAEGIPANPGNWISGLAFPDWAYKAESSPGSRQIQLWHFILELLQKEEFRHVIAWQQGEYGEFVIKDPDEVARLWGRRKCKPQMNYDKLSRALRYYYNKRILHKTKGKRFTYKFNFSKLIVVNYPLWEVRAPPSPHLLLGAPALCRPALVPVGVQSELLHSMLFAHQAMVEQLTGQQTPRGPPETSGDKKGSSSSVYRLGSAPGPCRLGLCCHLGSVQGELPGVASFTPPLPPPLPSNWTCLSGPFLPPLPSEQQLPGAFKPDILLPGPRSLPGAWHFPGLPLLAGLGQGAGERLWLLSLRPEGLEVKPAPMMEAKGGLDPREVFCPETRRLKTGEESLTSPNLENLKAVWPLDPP
In short: as §1

ETS2 = biological target: T6, ETS2 (Homo sapiens, UniProt P15036 1-469)
T6 sequence: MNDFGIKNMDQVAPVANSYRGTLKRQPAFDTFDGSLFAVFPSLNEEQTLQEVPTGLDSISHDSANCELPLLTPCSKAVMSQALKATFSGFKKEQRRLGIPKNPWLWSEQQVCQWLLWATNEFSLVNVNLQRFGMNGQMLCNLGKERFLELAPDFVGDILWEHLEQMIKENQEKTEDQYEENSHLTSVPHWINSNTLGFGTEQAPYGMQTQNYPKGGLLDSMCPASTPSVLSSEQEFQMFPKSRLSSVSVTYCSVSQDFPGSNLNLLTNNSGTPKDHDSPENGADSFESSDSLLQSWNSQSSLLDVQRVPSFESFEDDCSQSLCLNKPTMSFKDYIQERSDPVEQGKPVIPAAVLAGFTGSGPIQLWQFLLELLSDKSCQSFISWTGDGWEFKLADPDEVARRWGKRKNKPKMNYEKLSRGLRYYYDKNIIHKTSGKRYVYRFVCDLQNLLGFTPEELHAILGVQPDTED
In short: as §1

ETV7 = biological target: T7, ETV7 (Homo sapiens, UniProt Q9Y603 1-341)
T7 sequence: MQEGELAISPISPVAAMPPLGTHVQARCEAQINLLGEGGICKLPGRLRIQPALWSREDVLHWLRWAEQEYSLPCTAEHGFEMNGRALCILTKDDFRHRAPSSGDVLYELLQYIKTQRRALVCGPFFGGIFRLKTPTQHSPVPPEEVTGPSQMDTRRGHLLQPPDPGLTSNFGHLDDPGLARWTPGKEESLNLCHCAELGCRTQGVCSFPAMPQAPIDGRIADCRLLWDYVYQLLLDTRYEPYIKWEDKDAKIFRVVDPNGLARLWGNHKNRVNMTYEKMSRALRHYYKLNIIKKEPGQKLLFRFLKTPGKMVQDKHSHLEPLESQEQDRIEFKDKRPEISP
In short: as §1

ETV3 = biological target: T8, ETV3 (Homo sapiens, UniProt P41162-2 1-143)
T8 sequence: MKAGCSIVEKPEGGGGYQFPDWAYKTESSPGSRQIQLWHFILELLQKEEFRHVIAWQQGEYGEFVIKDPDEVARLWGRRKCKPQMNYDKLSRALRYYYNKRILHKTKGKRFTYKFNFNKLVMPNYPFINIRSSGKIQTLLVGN
In short: as §1

ELK1 = biological target: T9, ELK1 (Homo sapiens, UniProt P19419 1-428)
T9 sequence: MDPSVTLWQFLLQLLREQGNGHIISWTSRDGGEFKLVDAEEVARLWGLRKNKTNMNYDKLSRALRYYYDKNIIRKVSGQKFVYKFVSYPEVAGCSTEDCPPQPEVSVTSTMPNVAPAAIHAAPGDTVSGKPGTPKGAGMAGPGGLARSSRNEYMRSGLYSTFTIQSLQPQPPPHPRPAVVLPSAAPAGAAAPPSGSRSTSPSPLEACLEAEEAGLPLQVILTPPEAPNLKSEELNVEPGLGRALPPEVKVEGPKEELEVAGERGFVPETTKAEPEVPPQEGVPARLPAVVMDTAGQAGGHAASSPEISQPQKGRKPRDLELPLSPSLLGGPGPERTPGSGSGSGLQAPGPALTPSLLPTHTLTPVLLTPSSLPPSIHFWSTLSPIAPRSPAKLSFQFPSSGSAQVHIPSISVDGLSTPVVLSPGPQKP
In short: as §1

ELF3 = biological target: T10, ELF3 (Homo sapiens, UniProt P78545 1-371)
T10 sequence: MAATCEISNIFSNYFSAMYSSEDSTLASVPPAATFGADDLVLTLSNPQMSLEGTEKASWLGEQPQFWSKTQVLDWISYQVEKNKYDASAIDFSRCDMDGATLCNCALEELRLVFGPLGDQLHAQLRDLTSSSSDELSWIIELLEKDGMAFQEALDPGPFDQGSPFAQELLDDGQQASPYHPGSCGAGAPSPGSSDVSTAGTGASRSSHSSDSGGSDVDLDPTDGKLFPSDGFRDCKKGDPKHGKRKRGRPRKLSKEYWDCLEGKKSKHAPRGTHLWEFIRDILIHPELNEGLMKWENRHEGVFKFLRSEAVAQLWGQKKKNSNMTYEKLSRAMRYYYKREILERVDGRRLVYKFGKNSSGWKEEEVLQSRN
In short: as §1

ERF = biological target: T11, ERF (Homo sapiens, UniProt P50548 1-548)
T11 sequence: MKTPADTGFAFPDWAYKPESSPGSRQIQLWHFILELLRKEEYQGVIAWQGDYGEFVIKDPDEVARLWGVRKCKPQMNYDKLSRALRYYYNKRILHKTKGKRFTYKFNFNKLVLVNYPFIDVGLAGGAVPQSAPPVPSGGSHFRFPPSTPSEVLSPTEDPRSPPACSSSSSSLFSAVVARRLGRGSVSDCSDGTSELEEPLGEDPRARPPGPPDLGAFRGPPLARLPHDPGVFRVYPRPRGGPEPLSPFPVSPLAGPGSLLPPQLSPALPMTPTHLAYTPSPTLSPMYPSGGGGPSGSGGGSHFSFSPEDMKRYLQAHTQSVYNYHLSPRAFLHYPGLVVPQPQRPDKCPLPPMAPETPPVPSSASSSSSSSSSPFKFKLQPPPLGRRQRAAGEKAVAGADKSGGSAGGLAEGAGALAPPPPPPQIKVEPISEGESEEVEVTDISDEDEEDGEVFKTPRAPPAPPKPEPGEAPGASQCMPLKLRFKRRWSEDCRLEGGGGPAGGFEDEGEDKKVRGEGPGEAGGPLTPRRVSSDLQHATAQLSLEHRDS
In short: as §1

SPDEF = biological target: T12, SPDEF (Homo sapiens, UniProt O95238 1-335)
T12 sequence: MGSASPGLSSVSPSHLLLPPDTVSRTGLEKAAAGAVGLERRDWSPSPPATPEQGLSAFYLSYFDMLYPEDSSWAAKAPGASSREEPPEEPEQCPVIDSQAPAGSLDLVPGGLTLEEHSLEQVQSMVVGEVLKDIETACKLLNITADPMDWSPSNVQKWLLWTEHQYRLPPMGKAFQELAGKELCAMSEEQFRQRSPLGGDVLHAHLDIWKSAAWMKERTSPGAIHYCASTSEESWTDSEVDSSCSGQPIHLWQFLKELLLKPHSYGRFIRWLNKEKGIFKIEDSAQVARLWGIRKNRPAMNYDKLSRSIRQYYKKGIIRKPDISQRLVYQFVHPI
In short: as §1

ETV6 = ETV6 (Homo sapiens, UniProt P41212 1-452)
In short: as §1

Sequence of ETV5 (P41161 whole entry): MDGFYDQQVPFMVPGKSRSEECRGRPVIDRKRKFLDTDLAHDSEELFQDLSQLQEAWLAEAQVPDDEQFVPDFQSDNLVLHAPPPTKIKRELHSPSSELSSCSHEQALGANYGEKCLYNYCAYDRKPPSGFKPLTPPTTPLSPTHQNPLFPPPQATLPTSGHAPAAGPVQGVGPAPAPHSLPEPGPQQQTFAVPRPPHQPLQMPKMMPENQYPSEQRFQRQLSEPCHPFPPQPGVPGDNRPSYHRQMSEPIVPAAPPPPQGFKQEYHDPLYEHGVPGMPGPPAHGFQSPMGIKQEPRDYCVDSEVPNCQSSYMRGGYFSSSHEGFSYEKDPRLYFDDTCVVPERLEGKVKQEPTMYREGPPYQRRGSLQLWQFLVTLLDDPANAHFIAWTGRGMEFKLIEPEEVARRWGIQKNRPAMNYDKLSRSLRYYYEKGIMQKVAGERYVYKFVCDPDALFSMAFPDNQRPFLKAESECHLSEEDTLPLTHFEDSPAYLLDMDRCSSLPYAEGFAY
Sequence of SPIB (Q01892 whole entry): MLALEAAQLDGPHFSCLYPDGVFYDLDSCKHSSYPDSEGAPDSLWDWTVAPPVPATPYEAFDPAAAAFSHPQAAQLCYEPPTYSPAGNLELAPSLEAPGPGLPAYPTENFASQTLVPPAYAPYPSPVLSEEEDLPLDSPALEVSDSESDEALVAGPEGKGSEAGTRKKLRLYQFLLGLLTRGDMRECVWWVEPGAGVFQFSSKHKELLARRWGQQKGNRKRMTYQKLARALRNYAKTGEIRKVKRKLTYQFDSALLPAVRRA
Sequence of ETV6 (P41212 whole entry): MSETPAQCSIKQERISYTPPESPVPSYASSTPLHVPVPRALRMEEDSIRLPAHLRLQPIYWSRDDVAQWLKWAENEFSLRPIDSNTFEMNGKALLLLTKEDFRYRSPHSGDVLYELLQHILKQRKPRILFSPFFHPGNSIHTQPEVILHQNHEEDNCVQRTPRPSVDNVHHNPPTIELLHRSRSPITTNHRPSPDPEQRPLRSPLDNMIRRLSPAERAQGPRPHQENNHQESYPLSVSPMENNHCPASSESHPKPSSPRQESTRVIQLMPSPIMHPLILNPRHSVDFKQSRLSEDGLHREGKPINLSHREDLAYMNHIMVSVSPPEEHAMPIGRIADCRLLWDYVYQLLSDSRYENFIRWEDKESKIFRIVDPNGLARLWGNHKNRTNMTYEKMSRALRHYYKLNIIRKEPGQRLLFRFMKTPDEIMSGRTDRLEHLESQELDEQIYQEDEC
Sequence of ELF4 (Q99607 whole entry): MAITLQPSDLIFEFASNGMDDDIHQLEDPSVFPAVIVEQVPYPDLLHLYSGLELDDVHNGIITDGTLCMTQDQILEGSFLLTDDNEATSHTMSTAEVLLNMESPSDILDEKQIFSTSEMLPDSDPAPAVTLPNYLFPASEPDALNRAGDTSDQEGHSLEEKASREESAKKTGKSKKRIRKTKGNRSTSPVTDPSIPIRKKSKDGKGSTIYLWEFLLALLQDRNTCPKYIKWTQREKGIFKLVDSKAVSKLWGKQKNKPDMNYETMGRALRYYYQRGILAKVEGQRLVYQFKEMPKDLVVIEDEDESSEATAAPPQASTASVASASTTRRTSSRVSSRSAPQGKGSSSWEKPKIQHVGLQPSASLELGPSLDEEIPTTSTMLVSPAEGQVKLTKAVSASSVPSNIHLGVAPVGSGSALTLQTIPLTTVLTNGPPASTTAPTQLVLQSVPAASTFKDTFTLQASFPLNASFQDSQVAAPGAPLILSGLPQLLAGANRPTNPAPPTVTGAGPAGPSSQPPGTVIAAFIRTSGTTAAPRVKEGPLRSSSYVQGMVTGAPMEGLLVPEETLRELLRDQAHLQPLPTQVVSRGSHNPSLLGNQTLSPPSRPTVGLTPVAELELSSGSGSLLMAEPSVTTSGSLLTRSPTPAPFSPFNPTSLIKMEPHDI

## CGGCTG
GABPA
  binding signal: 1.03 fold enrichment (6-mer frequency, TF over GST control)
ERG
  binding signal: 1.04 fold enrichment (6-mer frequency, TF over GST control)
EHF
  binding signal: 1.05 fold enrichment (6-mer frequency, TF over GST control)
SPIB
  binding signal: 1.03 fold enrichment (6-mer frequency, TF over GST control)
ETV5
  binding signal: 1.01 fold enrichment (6-mer frequency, TF over GST control)
SPIC
  binding signal: 1.12 fold enrichment (6-mer frequency, TF over GST control)
ELF4
  binding signal: 1.12 fold enrichment (6-mer frequency, TF over GST control)
ETV3L
  binding signal: 1.02 fold enrichment (6-mer frequency, TF over GST control)
ETS2
  binding signal: 1.07 fold enrichment (6-mer frequency, TF over GST control)
ETV7
  binding signal: 1.1 fold enrichment (6-mer frequency, TF over GST control)
ETV3
  binding signal: 1.01 fold enrichment (6-mer frequency, TF over GST control)

## GGGAAA
ELK1
  binding signal: 1.05 fold enrichment (6-mer frequency, TF over GST control)
GABPA
  binding signal: 1.02 fold enrichment (6-mer frequency, TF over GST control)
ERG
  binding signal: 1.03 fold enrichment (6-mer frequency, TF over GST control)
EHF
  binding signal: 1.07 fold enrichment (6-mer frequency, TF over GST control)
SPIB
  binding signal: 1.1 fold enrichment (6-mer frequency, TF over GST control)
ETV5
  binding signal: 1.05 fold enrichment (6-mer frequency, TF over GST control)
ELF3
  binding signal: 1.03 fold enrichment (6-mer frequency, TF over GST control)
ERF
  binding signal: 1.02 fold enrichment (6-mer frequency, TF over GST control)
ETV3L
  binding signal: 1.05 fold enrichment (6-mer frequency, TF over GST control)
SPDEF
  binding signal: 1.01 fold enrichment (6-mer frequency, TF over GST control)
ETV7
  binding signal: 1.12 fold enrichment (6-mer frequency, TF over GST control)
ETV3
  binding signal: 1.03 fold enrichment (6-mer frequency, TF over GST control)
ETV6
  binding signal: 1.22 fold enrichment (6-mer frequency, TF over GST control)
